# High-throughput results deposited in PubChem by several laboratories.
# AI-2 QS mod: Vibrio harveyi AI-2 quorum sensing modulators, primary screen, JMH597 strain, luminescence/OD600 ratio. Vibrio harveyi JMH597 AI-2 luminescence/OD600 ratio, 9 h; hits give low values; strain lacks LuxN and CqsS sensors; 0 = neutral-control median. activity change, % at 7.5 µM. 300,000 compounds, 0.4% hits. AID 2094, 2009; in the data active means activity change below about -75%, passing the limit was not always enough;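 further: luminescence divided by OD600 gain over 9 h not by final OD600 alone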
# CHT block: inhibitors of human choline transporter CHT; AID 488975, 2010; CHT-expressing cells, membrane potential dye, choline response; hits give low values; 310,000 compounds, 0.86% hits; B-score at 10 µM;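 active means B-score over 3 SD under the library average, and starting fluorescence ratio not unusually high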;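 further: choline stimulus applied at its EC90 after an EC20 pre-addition; B-score computed on integrated fluorescence ratio after choline addition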
# Target sequence (Q9GZV3 whole entry, looked up): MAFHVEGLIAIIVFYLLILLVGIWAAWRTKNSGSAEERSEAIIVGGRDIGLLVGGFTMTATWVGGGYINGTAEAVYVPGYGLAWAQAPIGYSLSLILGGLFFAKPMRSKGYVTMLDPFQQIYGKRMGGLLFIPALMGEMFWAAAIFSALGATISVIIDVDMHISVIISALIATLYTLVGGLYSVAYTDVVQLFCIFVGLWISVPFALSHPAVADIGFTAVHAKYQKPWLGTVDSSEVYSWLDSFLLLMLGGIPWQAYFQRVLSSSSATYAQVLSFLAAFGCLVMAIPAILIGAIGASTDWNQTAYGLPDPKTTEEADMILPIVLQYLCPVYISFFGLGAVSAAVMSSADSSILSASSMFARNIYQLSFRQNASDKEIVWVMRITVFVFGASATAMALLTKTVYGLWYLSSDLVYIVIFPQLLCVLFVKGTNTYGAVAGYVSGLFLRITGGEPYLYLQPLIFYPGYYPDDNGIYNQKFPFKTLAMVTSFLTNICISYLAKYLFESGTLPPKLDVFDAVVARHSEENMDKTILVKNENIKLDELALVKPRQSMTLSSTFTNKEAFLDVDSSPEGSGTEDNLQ
# HIF act: HIF pathway transcriptional activators, primary screen, cell-based, U2OS HRE-luciferase, luminescence; U2OS HRE-luciferase reporter; normalized: DMSO 0%, desferrioxamine 100%; 300,000 compounds, 0.32% hits; AID 1910, 2009; activation, % at 7.5 µM (by protocol);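 active means mean activation of at least 10% of the iron chelator positive control signal, with at least half of replicates also reaching 10%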
# CHT allo act: CHT positive allosteric modulators, primary screen, cell-based, membrane potential dye, choline EC20. High affinity choline transporter 1 (Homo sapiens), Q9GZV3. CHT-expressing cells; hits give high values; LV-AA mutant CHT in HEK293 cells. B-score at 10 µM. 310,000 compounds, 0.49% hits. AID 488977, 2010;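 active means initial fluorescence not abnormally high and integrated response B-score, plate-corrected, over 3 SD above library mean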
# VLA-4 inh: inhibition in human VLA-4 binding assay, primary screen, VLA-4 allosteric modulator project, MLPCN library, flow cytometry, VLA-4 expressing cells | Integrin alpha-4 (Homo sapiens), P13612 | ligand binding flow cytometry | inhibition, % (about 7 µM as worked out from the volumes in the protocol) | 330,000 compounds, 0.2% hits; in the data active means inhibition above about 50%
# Platelet DG rel: inhibitors of platelet dense granule secretion, primary screen, cell-based, MLPCN, human platelets. AID 1663, 2009. 300,000 compounds, 0.22% hits. human platelet-rich plasma, SFLLRN dense granule ATP release, luminescence. inhibition, %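 (compounds screened at 7.5 µM in platelet-rich plasma)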;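 active means mean replicate score, as percent of positive control, at or above 50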
# Starred values were filed as active, the others as inactive; i = inactive; ? = inconclusive; / = no result given. Sampled rows, rich in hits. Any-hit rate of the full collection: about 2.2%.
SMILES,AI-2 QS mod,CHT block,HIF act,CHT allo act,VLA-4 inh,Platelet DG rel
CN(C)S(=O)(=O)c1ccc(NC(=S)NC(=O)C2CCC2)cc1,-76*,i,0,i,4,7
CCOC(=O)c1c(N)sc2c1CCN(CCc1ccccc1)C2,27,i,0,8.1*,-8,9
OCC[C@@H]1C[C@@H](O)[C@H](O)[C@@]2(CCCCO2)O1,14,i,-1,i,17,-3
CC(C)NC(=S)NNc1nc2ccccc2s1,2,i,2,i,7,-9
Cc1cc(C)nc(NS(=O)(=O)c2ccc(N3C(=O)c4ccccc4C3=O)cc2)n1,-4,i,1,i,15,2
Cc1cc(=O)[nH]c(N2CCN(C(=O)c3ccco3)CC2)n1,3,i,-1,i,18,5
Cc1ccc(N2CC(C(=O)Nc3nnc(C)s3)CC2=O)cc1 (centres undefined),36,i,/,i,2,3
Cc1ccc(N=Nc2cc(C)ccc2N)cc1,5,i,0,i,5,70*
O=C(COc1ccccc1)Nc1nnc(-c2ccccc2Cl)o1,-79*,i,0,i,21,-14
CNc1nc2c(N)ncnc2n1[C@H]1O[C@@H](CO)[C@H](O)[C@@H]1O,17,-7.6*,-1,i,-176,?
O=C1N/C(=C/c2cccs2)C(=O)N1Cc1ccc(Br)cc1,-4,i,328*,i,11,8
COc1ccc(F)cc1CSc1nnnn1-c1ccc(O)cc1,20,i,477*,i,25,1
Cn1c(=O)c2c(nc(NCc3ccco3)n2C/C=C/c2ccccc2)n(C)c1=O,23,i,1,i,-11,74*
CCN(CC(=O)Nc1ccc2c(c1)OCCO2)CC(=O)Nc1ccc2c(c1)OCO2,-4,i,54*,i,0,-5
COc1ccc(C(=O)O/N=C(\N)c2ccccc2)cc1,2,i,-1,i,-4,67*
Cc1ccccc1C(=O)Nc1ccc(C(=O)N/N=C/c2ccc(O)c(Br)c2)cc1,45,i,-1,i,1,-14
CSCCC(=O)N1CCC(CCC(=O)NC2CC2)CC1,3,i,0,i,-4,9
CCN1CCN(c2nc3c(c(=O)n(C)c(=O)n3C)n2CCSc2nccc(C)n2)CC1,21,-7.5*,0,i,19,-1
C=CCSc1nnc(NC(=O)c2cn(CC)c3nc(C)ccc3c2=O)s1,24,i,0,i,-5,1
COc1ccc(C(=O)NNC(=S)NC(=O)c2cccs2)cc1,-81*,i,0,i,3,-2
Cc1cccc(C)c1NC(=O)CSc1nc2[nH]c(=O)cc(O)c2s1,/,/,/,/,15,/
Cc1ccc(OCC(=O)Nc2ccc(S(=O)(=O)N3CCN(C)CC3)cc2)cc1,6,i,0,i,12,1
COc1cccc(CNC(=O)c2cc(=O)[nH]c3ccc(S(=O)(=O)N4CCOCC4)cc23)c1,/,/,/,/,1,/
Cc1cc(C)c(CNC(=O)c2cc(C3CC3)nc3c2cnn3C(C)C)c(=O)[nH]1,/,/,/,/,-6,/
N#Cc1cc2[nH]c3ccccc3c2[n+](-c2ccc([N+](=O)[O-])cc2)c1N,8,i,0,8.8*,1,-23
SMILES,AI-2 QS mod,CHT block,HIF act,CHT allo act,VLA-4 inh,Platelet DG rel
COc1ccc(CN(Cc2ccc(C(=O)O)cc2)C(=S)Nc2ccccc2C)cc1OC,9,i,-26,i,-5,-12
COc1cc(O)oc1C=Nc1ccc(Cl)cc1,-1,i,0,i,12,-7
Cc1cc(C)cc(OCC(=O)Nc2cccc(S(=O)(=O)NC3=NCCC3)c2)c1,/,/,/,/,-32,/
COc1ccc(NS(=O)(=O)c2cc(C(=O)NNC(=O)c3ccncc3)ccc2OC)c(OC)c1,/,/,/,/,-1,/
Cc1ccc(OCCN2CCN(C)CC2)c([N+](=O)[O-])c1,10,i,0,i,14,-1
On1c2c(c3c4nonc4ccc31)CCCC2,23,-11*,0,i,-22,6
O=C(NNC1=C(C(=O)C(F)(F)F)CCC1)c1ccccc1Cl,26,i,0,i,-5,-95
CC(C)(C)n1nnnc1C(c1ccccn1)N1CCN(C(c2ccccc2)c2ccccc2)CC1 (centres undefined),25,i,-1,i,-5,-6
Oc1ccc(-c2cn3ccccc3n2)cc1,9,i,2,i,-1,6
CCOc1ccc(C2/C(=C(/O)c3ccc4c(c3)CC(C)O4)C(=O)C(=O)N2CCCn2ccnc2)cc1OCC (centres undefined),21,i,0,i,0,-3
CCOC(=O)C1CCCN(C(=O)c2ccc3nc(-c4ccc(OC)c(OC)c4)c(-c4ccc(OC)c(OC)c4)nc3c2)C1 (centres undefined),23,i,-1,i,2,11
COc1ccc(CN2CCC(C)CC2)cc1OCc1ccccc1,7,i,1,i,9,-7
CC(C)[C@H](NC(=O)c1ccco1)C(=O)OCc1cc(=O)n2c(n1)sc1ccccc12,-2,i,20*,i,1,1
CCOC(=O)c1c(N2CCCCC2)c2ccccc2[nH]c1=O,21,i,0,i,-17,70*
CCC(CC)C(=O)N1CC(=O)Nc2ccc(F)cc2C1c1ccccc1 (centres undefined),14,i,-1,i,11,7
CS(=O)(=O)N(CC(=O)N1CCCCCC1)c1cccc([N+](=O)[O-])c1,-7,i,1,i,-2,1
Cc1ccccc1-c1cc(C(=O)NCc2ccc3c(c2)OCO3)nn1CC1CC(c2cccc([N+](=O)[O-])c2)=NO1 (centres undefined),/,/,/,/,-4,/
CCC(=O)NC(c1ccccc1OC)c1ccc2cccnc2c1O (centres undefined),-30,i,35*,i,9,1
O=C(CNC(=O)C(c1ccccc1)c1ccccc1)N/N=C/c1ccc(O)cc1O,47,i,11*,i,-9,0
CCCc1cc(C(=O)N2CCCC(N3CCN(c4ccccc4F)CC3)C2)n(C)n1 (centres undefined),19,i,0,i,-2,53*
